Reference: PubChem BioAssay (NCATS)
Results filed as inconclusive are left out. The source made the active and inactive calls. Calls come from the whole dose curve; as a rule, active = well fitted inhibition curve with a large enough effect; inconclusive = small, poorly fitted or top-dose-only effect; inactive = flat fitted curve, though single readings scatter.

assay: qHTS for Inhibitors of Plasmodium falciparum (DD2) proliferation (AID 504314); settings: P. falciparum Dd2 in erythrocytes, SYBR Green growth, 72 h; series mostly up to 6.11 µM; activity, negative = inhibition: at the top concentration
From the text: Plasmodium falciparum is a virulent malarial parasite that kills 1-2 million people worldwide each year. Malaria not only inflicts tremendous suffering and morbidity on the human population, but has dramatically influenced the course of civilization with profound sociological and economic implications (Shah, S. 2010). Transmitted by mosquitoes, the sporozoite form of the parasite enters the blood stream to infect hepatocytes, where they become merozoites that infect red blood cells (erythrocytes). Within erythrocytes, merozoites begin a […] cycle of growth and division, after which the parasite is released to infect new red blood cells. Gametocytes, which form within erythrocytes as well, circulate in the bloodstream and are ingested by the mosquito, thereby completing the life cycle (see CDC website). To profile malarial lines for differential chemical responses and to identify inhibitors of malarial growth, an assay that measures P. falciparum growth and replication within erythrocytes was employed. This assay uses a DNA binding fluorescent dye (SYBR Green) to detect parasite DNA following cell lysis. Because mature erythrocytes lack DNA, only Plasmodium-derived DNA is detected. The P. falciparum line cp250, derived from a malarial isolate from Cambodia, (Mu, J., et al. 2010) was added to the panel of lines, Dd2, HB3, 7G8 and GB4 in this study.
Laboratory of Assay Development and Screening Technology [ADST] and NIH Chemical Genomics Center [NCGC]
Boston University, Chemistry Department, Center for Chemical Methodology and Library Development [CMLD-BU]
NIH National Institute of Allergy and Infectious Diseases [NIAID]
ADST Assay Protocol Summary:
The 1536-well SYBR Green viability assay was based on the method of Bennett et al (2004) and described previously in 1536-well format (Yuan J., et al. 2009). For screening 3 ul culture medium was dispensed into 1536 well black clear bottom plates (Aurora Biotechnologies) using a Multidrop Combi (Thermo Fisher Scientific Inc.), 23 nL compounds in DMSO were added by a pin transfer (Cleveland, P.H. and Koutz, P.J, 2005) using a pin tool-based delivery system (Kalypsys), and 5 ul of erythrocytes infected with P. falciparum one of five lines (cp250, Dd2, HB3, 7G8 or GB4, 0.3% parasitemia, 2.5% hematocrit final concentration) were added. The plates were incubated at 37C in a humidified incubator in 5% CO2 for 72 h, and 2 ul lysis buffer (20 mM Tris HCl, 10 mM EDTA, 0.16% saponin, 1.6% triton X, 10X SYBR Green I (supplied as 10,000X final concentration by Invitrogen) was added to each well. The plates were mixed for 25 sec with gentle shaking and incubated overnight at room temperature in the dark. The following morning, fluorescence intensity at 485(14) nm excitation and 535(25) nm emission wavelengths was measured on an EnVision (Perkin Elmer) plate reader. Plate reads were normalized relative to the control inhibitor (0.29 uM artemisinin) and vehicle (DMSO) wells present on each plate and then corrected by an algorithm using vehicle-only control plates at the beginning and end of the compound plate stack.
Shah, S. (2010). The Fever: how malaria has ruled humankind for 500,000 years. New York, Sarah Crichton Books.
CDC web site, http://www.cdc.gov/malaria/about/biology/index.html
Mu, J., Myers, R.A., Jiang, H., Liu, S., Ricklefs, S., Waisberg, M., Chotivanich, K., Wilairatana, P., Krudsood, S., White, N.J., et Plasmodium falciparum genome-wide scans for positive selection, recombination hot spots and resistance to antimalarial drugs Nature Genetics 2010, 42, pp 268-271
Bennett TN, Paguio, M., Gligorijevic, B., Seudieu, C., Kosar, A. D., Davidson, E., and Roepe, P. D. Novel, rapid, and inexpensive cell-based quantification of antimalarial drug efficacy Antimicrobial Agents Chemother. 2004, 48(5): pp 1807-10
Yuan J, Johnson RL, Huang RL, Wichterman J, Jiang HY, Hayton K, Fidock DA, Wellems TE, Inglese J, Austin CP, Su XZ. […]

activity, negative = inhibition, inactive:
COC(=O)C1=C(C)N(CCC(C)O)C(=O)N(C(C)=O)C1c1ccccc1 (stereo not given) -1.22%, COc1ccc(C2=CC3=C(Br)C(=O)C(C)(OC(=O)c4ccc(Cl)nc4)C(=O)C3=CO2)cc1 (stereo not given) -0.114%, COC(=O)C=P(c1ccccc1)(c1ccccc1)c1ccccc1 -6.22%, CC(CCC(=O)OC[C@H]1O[C@H](C#Cc2ccccc2)C=C[C@H]1Oc1ccc(C)cc1)=NOC[C@@H](O)[C@H]1O[C@@H]2OC(C)(C)O[C@H]2[C@@H]1O -8.19%, C=CCOC(=O)NC(c1ccc(F)c(F)c1)C(C(=O)CCl)C(=O)OC (stereo not given) -1.79%, C=C(C)CCCN1C=C(C(=O)OCC)C(c2ccccc2)NC1=O (stereo not given) 3.72%, CC(C)CON=C1C[C@@H](O)[C@@H](O)[C@@H]2[C@H]3C(=O)N(C[C@@H]4CCCO4)C(=O)[C@@H]3CC[C@H]12 1.41%, CC1(OC(=O)c2ccco2)C(=O)C=C2C=C(c3ccsc3)OC=C2C1=O (stereo not given) -4.14%, C=C(C#Cc1ccc(OC)cc1)CCN1C=C(C(=O)OCC)C(c2ccccc2)NC1=O (stereo not given) 0.515%, COc1ccc2c(c1)c(CC(=O)NCc1ccc3c(c1)OCO3)c(C)n2C(=O)c1ccc(Cl)cc1 -5.55%, COc1ccc2c(c1)[C@@H](NC(=O)C(F)(F)F)C1CCCCC21c1ccccc1 (stereo not given in full) -9.09%, CCOC(=O)CN1C(=O)NC(CCc2ccccc2)C(C(=O)OC)=C1C (stereo not given) -5.67%, CCN1C(=NCc2ccccc2)N[C@@H](CCc2ccccc2)[C@H](C(=O)OC)[C@H]1C -5.63%, O=C1[C@@H]2[C@H]3[C@H](O)[C@H](O)CC(=NOC[C@@H](O)COCc4ccco4)[C@H]3CC[C@H]2C(=O)N1c1ccc(F)cc1F -1.24%, C[C@@H]1CC[C@H]2C(=O)O[C@@H](Cc3ccccc3)CN2[C@@H]1c1ccc(Br)cc1 -2.39%, COC(=O)C(C(=O)OC)[C@H]1c2ccccc2[C@@H]2C(=C[C@@H](C)[C@H]3C(=O)N(c4ccccc4)C(=O)[C@H]32)N1C(=O)OC -5.56%, C[C@H]1CC[C@H]2C(=O)N[C@H](Cc3ccccc3)C(=O)N2[C@H]1c1ccccc1 -11.6%, N#CCCn1cnc2c1NC=NC2Cl (stereo not given) -3.16%, CCOC(=O)c1c(C(=O)OCC)c2c3ccccc3cc(C)n2c1C(=O)OC -7.72%, CCN1C(=O)NC(c2cccs2)C(C(C)=O)=C1C (stereo not given) -7.16%, COC(=O)C1=C[C@]2(c3ccccc3C[C@H](OC)[C@@H]2C)[C@H]2C=C[C@H]1C2 -11.2%, CC(CCN1CCc2nc(-c3ccccc3)c(-c3ccccc3)cc2C1)=NOC[C@@H](O)[C@H]1O[C@@H]2OC(C)(C)O[C@H]2[C@@H]1O -6.2%, O=C(NCCOc1ccccc1)O[C@@H]1C(=O)c2cc(Br)ccc2O[C@H]1c1ccc2c(c1)OCO2 -9.94%, CCOC(=O)C1=C(CCl)NC(=O)N(C(C)=O)C1c1ccccc1 (stereo not given) -3.62%, CC1(C)OCC([C@H](O)C2=CCCCC2=O)CO1 -9.79%, CCCCCCCC1=Cc2ccc(F)cc2C(C(C(=O)OC)C(=O)OC)N1C(=O)OC (stereo not given) -0.0199% [at 1.12 µM], CCN(CCNC(=O)[C@H]1C=C(OC)C(=O)C[C@@H]2c3ccccc3C[C@]12C)C(C)=O -2.19%, O=C(NC(CC1=CCCCC1)c1ccccc1)C(F)(F)F (stereo not given) -3.75%, CCN1C(=NCc2cccc(Cl)c2)N[C@@H](CCc2ccccc2)[C@H](C(=O)OC)[C@H]1C 0.0174%, CCCNC(=O)OC[C@H]1O[C@H](CCON=C2C[C@@H](O)[C@@H](O)[C@@H]3[C@H]4C(=O)N(CC)C(=O)[C@@H]4CC[C@H]23)C=C[C@H]1Oc1ccc(OC)cc1 -4.75%, CC12C=C(C=CCCc3ccco3)C(C)(C1)C(CCc1ccco1)CC2=O (stereo not given) 0.871%, C=CCN(C)C1=NC(c2ccccc2)C(C(=O)OC)=C(C)N1CCOC (stereo not given) -2.48%, CC(=O)OC[C@H]1O[C@H](C#Cc2ccccc2Cl)C=C[C@H]1OC(C)=O -6.6%, CCCCC1=CC2=C(c3ccco3)C(=O)C(C)(OC(=O)c3ccc(OC)cc3)C(=O)C2=CN1Cc1ccc(OC)cc1 (stereo not given) 1.26% [at 1.12 µM], COC(=O)C1=C(C)[C@H](O)[C@@H](C)[C@](C)(c2cc(OC)c(C)c(OC)c2COc2ccccc2)O1 -11.2%, CC(=O)OC[C@H]1O[C@H](CCON=C(C)CCC(=O)OC[C@H]2O[C@H](C#Cc3ccccc3)C=C[C@H]2Oc2ccc(C)cc2)C=C[C@H]1OC(C)=O -9.21%, CC(CCC(=O)OC[C@H]1O[C@H](C#Cc2ccccc2)C=C[C@H]1Oc1ccc(C)cc1)=NOC[C@@H](O)COCc1ccco1 -2.53%, C=CCN1C(=O)CC[C@@]23C1=NC(C(=O)OC)=C(C(=O)OC)[C@@H]2N(CC=C)c1ccccc13 -6.65%

Potency, inactive:
C(=Cc1nc(-c2ccccc2)oc1Nc1ccc2ccccc2c1)c1ccccc1, C=CCC(Nc1ccc(OC)cc1)C(=O)OCC (stereo not given)
